About 8,800 targets were measured; listed, in parts, are those with a hit and a random draw of the rest. About 0.5% of all pairs of compound and target were hits.
Columns and labels:
Assay in all cases: log2 fold change, soluble protein after heating vs DMSO (PISA); higher = thermal stabilisation; K562 lysate, 10 uM; active = over 0.2 and 3.5 SD of the protein, either way, in both replicates (recomputed)
erlotinib = compound: C#Cc1cccc(Nc2ncnc3cc(OCCOC)c(OCCOC)cc23)c1 [erlotinib]
Outline: (§1)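 Following dounce homogenisation of K562 pellets in PBS pH 7.4 with 1 mM MgCl2, crude extract at 1 mg/mL protein was incubated for 30 min with 10 μM compound. Aliquots were then heated for 3 min over 48°C-58°C and pooled, NP-40 was added to 0.5% at 4°C, and soluble protein was recovered as the supernatant at 21,000xg for 90 min. Channel-sum-equalised TMTpro 16plex LC-MS/MS quantified this protein. Each value, from duplicates, is a log-two fold change in thermal stability relative to solvent controls.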

[1] = compound: C/C(=N\NC(=O)C1=CC(=CC=C1)S(=O)(=O)N2CCOCC2)/C3=C(C=CC(=C3)Cl)O
Outline: as §1

[2] = compound: C1=CC(=CC=C1C2=NC3=C(N2)C=C(C=C3)C(=O)N)OC4=CC=C(C=C4)Cl
Outline: as §1

[3] = compound: C1=CC2=C(C=CC(=C2)/C=C\3/C(=O)NC(=NCC4=CC=CS4)S3)N=C1
Outline: as §1

[4] = compound: C1=CC2=NC=CN=C2C=C1/C=C/3\C(=O)NC(=O)S3
Outline: as §1

[5] = compound: C1=CC=C(C=C1)C2=NC(=C(N2)C3=CC=NC=C3)C4=CC(=C(C=C4)Cl)O
Outline: as §1

[6] = compound: C1=CC=C2C(=C1)C3=NNC4=CC=CC(=C43)C2=O
Outline: as §1

[7] = compound: C1CCN(C1)C(=O)NC2=CC=CC(=C2)NC3=NC=C(C(=N3)NCCC4=CN=CN4)Br
Outline: as §1

[8] = compound: C1CN(CCC1(CC2=CC=C(C=C2)Cl)N)C3=NC=NC4=C3C=CN4
Outline: as §1

IRAK-1-4 Inhibitor I = compound: C1COCCN1CCN2C3=CC=CC=C3N=C2NC(=O)C4=CC(=CC=C4)[N+](=O)[O-] [IRAK-1-4 Inhibitor I]
Outline: as §1

ibrutinib = compound: C=CC(=O)N1CCC[C@@H](n2nc(-c3ccc(Oc4ccccc4)cc3)c3c(N)ncnc32)C1 [ibrutinib]
Outline: as §1

[9] = compound: CC(=O)c1cnc2ccc(-c3cc(Cl)c(O)c(Cl)c3)nc2c1N[C@H]1CC[C@H](CN(C)C)CC1
Outline: as §1

ralimetinib = compound: CC(C)(C)Cn1c(N)nc2ccc(-c3[nH]c(C(C)(C)C)nc3-c3ccc(F)cc3)nc21 [ralimetinib]
Outline: as §1

[10] = compound: CC(C)(O)CC(=O)NCCn1ccc2ncnc(Nc3ccc(Oc4cccc(C(F)(F)F)c4)c(Cl)c3)c21
Outline: as §1

[11] = compound: CC(C)C1=C2N=C(C=C(N2N=C1)NCC3=CC=CC=C3)NCCCCCCN
Outline: as §1

[12] = compound: CC1=C(C(CC(=O)N1)C2=CC=C(C=C2)C(F)(F)F)C(=O)NC3=C(C=C4C(=C3)C=NN4)F
Outline: as §1

[13] = compound: CC1=C(C2=C(C=C1)C(=O)C3=CC=CC=C3N2CCCN)C
Outline: as §1

[14] = compound: CC1=C(C=C(C=C1)NC(=O)C2=CC(=CC=C2)C(C)(C)C#N)NC3=CC4=C(C=C3)N=CN(C4=O)C
Outline: as §1

[15] = compound: CC1=C(C=C(C=C1)NC(=O)C2=CC(=CC=C2)N(C)C)NC(=O)C3=CC=C(C=C3)O
Outline: as §1

[16] = compound: CC1=CC=C(C=C1)SC2=C3C=C(SC3=CN=C2)C(=O)N
Outline: as §1

Measured: log2 fold change

SRSF2 (UniProt Q01130)
Sequence of UniProt Q01130 (Q01130 whole entry, looked up): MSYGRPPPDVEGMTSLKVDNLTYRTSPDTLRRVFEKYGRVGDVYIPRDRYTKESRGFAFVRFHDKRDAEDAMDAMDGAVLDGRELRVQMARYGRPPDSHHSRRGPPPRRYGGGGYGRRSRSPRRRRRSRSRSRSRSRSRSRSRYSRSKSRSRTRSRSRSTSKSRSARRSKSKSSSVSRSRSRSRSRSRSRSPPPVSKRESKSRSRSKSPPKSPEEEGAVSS
inactive: erlotinib 0.005 | [1] 0.041 | [2] 0.026 | [3] -0.038 | [4] -0.018 | [5] -0.017 | [6] -0.031 | [7] 0.023 | [8] -0.037 | IRAK-1-4 Inhibitor I 0.04 | ibrutinib 0.021 | [9] -0.009 | ralimetinib 0.034 | [10] -0.065 | [11] -0.013 | [12] -0.021 | [13] -0.015 | [14] 0.016 | [15] 0.028 | [16] -0.018

STARD3 isoform 3 (UniProt Q14849)
Sequence of UniProt Q14849 (Q14849 whole entry, looked up): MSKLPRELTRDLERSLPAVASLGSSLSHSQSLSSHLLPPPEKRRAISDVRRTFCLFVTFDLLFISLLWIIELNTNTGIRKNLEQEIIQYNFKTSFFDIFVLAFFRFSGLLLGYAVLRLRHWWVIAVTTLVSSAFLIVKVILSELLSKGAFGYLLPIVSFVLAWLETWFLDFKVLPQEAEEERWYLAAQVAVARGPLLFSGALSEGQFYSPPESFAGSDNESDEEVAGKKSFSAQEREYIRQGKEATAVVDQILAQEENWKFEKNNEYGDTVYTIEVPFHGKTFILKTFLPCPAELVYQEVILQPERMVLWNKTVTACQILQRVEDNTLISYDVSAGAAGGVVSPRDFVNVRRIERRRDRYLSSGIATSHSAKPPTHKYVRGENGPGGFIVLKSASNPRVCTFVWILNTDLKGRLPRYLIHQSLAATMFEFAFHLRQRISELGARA
inactive: erlotinib -0.014 | [1] 0.104 | [2] -0.022 | [3] -0.085 | [4] -0.078 | [5] -0.003 | [6] 0.107 | [7] -0.085 | [8] 0.133 | IRAK-1-4 Inhibitor I 0.047 | ibrutinib 0.039 | [9] 0.044 | ralimetinib -0.074 | [10] -0.018 | [11] 0.011 | [12] 0.033 | [13] -0.072 | [14] 0.073 | [15] 0.021 | [16] 0.028

SND1 (UniProt Q7KZF4)
inactive: erlotinib 0.022 | [1] 0.042 | [2] -0.009 | [3] 0.007 | [4] 0.031 | [5] 0.017 | [6] -0.042 | [7] 0.005 | [8] -0.005 | IRAK-1-4 Inhibitor I -0.012 | ibrutinib 0.012 | [9] 0.004 | ralimetinib 0.03 | [10] 0.044 | [11] 0.027 | [12] 0.024 | [13] 0.015 | [14] 0.003 | [15] 0.038 | [16] 0.024

SLC25A38 (UniProt Q96DW6)
Sequence of UniProt Q96DW6 (Q96DW6 whole entry, looked up): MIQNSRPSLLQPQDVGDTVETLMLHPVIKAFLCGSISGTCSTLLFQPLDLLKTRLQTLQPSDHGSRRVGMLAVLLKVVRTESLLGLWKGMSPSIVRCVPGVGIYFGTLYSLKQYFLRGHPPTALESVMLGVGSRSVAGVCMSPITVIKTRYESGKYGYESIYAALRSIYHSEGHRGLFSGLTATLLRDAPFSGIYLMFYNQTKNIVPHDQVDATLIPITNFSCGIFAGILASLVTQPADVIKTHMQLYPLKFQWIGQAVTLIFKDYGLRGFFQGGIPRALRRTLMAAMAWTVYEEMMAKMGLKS
inactive: erlotinib -0.077 | [1] -0.117 | [2] -0.024 | [3] -0.049 | [4] -0.086 | [5] -0.114 | [6] -0.092 | [7] -0.023 | [8] -0.07 | IRAK-1-4 Inhibitor I -0.052 | ibrutinib 0.061 | [9] -0.108 | ralimetinib -0.074 | [10] -0.003 | [11] -0.114 | [12] -0.153 | [13] -0.437 | [14] 0.002 | [15] 0.115 | [16] 0.04

SMAD2 (UniProt Q15796)
Sequence of UniProt Q15796 (Q15796 whole entry, looked up): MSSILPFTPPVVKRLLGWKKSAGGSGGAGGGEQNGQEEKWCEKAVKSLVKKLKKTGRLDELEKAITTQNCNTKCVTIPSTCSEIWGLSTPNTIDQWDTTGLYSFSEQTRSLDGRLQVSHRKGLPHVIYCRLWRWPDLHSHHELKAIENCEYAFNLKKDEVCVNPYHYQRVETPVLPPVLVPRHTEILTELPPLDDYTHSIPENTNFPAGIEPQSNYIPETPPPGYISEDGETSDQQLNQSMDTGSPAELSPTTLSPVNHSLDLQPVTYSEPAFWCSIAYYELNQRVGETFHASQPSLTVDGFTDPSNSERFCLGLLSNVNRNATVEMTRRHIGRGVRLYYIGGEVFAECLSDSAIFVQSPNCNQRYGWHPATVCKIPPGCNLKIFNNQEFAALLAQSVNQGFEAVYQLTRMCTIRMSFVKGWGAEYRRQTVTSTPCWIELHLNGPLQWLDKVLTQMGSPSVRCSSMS
inactive: erlotinib 0.14 | [1] 0.062 | [2] -0.018 | [3] 0.03 | [4] 0.002 | [5] 0.074 | [6] -0.003 | [7] 0.004 | [8] 0.035 | IRAK-1-4 Inhibitor I -0.03 | ibrutinib 0.041 | [9] -0.014 | ralimetinib 0.025 | [10] 0.012 | [11] 0.005 | [12] -0.061 | [13] -0.014 | [14] 0.054 | [15] 0.029 | [16] 0.017

SLC38A1 (UniProt Q9H2H9)
Sequence of UniProt Q9H2H9 (Q9H2H9 whole entry, looked up): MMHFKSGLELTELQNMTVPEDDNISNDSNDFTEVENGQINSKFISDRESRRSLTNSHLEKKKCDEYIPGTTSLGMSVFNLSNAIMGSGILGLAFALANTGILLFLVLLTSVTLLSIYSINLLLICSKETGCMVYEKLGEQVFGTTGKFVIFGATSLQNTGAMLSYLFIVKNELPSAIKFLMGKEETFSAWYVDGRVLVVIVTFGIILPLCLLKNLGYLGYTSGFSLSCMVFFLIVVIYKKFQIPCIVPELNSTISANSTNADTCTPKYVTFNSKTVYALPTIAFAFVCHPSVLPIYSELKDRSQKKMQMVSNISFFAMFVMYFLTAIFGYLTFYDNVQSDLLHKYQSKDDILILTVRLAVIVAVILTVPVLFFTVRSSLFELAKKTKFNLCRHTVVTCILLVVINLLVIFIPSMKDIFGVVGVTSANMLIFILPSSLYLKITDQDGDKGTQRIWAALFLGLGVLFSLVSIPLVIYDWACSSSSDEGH
inactive: erlotinib -0.01 | [1] -0.029 | [2] 0.056 | [3] 0.007 | [4] 0.01 | [5] 0.039 | [6] -0.061 | [7] -0.027 | [8] 0.026 | IRAK-1-4 Inhibitor I 0.053 | ibrutinib 0.001 | [9] -0.053 | ralimetinib -0.021 | [10] -0.041 | [11] 0.037 | [12] -0.001 | [13] -0.039 | [14] 0.027 | [15] 0.018 | [16] -0.01

SLC22A18 (UniProt Q96BI1)
Sequence of UniProt Q96BI1 (Q96BI1 whole entry, looked up): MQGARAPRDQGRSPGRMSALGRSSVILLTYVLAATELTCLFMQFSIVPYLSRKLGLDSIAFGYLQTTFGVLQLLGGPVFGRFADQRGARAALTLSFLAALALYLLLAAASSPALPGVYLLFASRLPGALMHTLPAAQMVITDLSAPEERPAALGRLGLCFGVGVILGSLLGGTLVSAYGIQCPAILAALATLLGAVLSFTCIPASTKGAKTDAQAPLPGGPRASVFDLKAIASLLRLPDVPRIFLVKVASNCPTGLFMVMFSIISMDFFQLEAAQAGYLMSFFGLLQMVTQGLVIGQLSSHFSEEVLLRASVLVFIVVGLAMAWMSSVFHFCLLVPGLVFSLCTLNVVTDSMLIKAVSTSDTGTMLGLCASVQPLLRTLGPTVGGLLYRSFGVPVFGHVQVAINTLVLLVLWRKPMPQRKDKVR
inactive: erlotinib -0.008 | [1] 0.043 | [2] -0.018 | [3] 0.049 | [4] -0.147 | [6] -0.03 | [7] -0.062 | [8] 0.004 | ibrutinib 0.099 | [9] -0.047 | [11] 0.049 | [14] 0.02 | [16] 0.011

SSNA1 (UniProt O43805)
Sequence of UniProt O43805 (O43805 whole entry, looked up): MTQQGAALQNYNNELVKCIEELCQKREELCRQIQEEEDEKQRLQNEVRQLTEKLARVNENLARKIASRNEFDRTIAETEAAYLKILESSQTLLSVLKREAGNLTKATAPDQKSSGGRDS
inactive: erlotinib -0.004 | [1] -0.04 | [2] -0.013 | [3] 0.07 | [4] -0.036 | [5] 0.04 | [6] -0.03 | [7] -0.002 | [8] 0.066 | IRAK-1-4 Inhibitor I 0.018 | ibrutinib 0.187 | [9] 0.017 | ralimetinib -0.049 | [10] 0.012 | [11] 0.003 | [12] -0.012 | [13] -0.026 | [14] 0.013 | [15] 0.02 | [16] -0.024

SLC19A1 (UniProt P41440)
inactive: erlotinib -0.032 | [1] -0.024 | [2] 0.049 | [3] -0.04 | [4] -0.025 | [5] -0.001 | [6] -0.017 | [7] -0.023 | [8] 0.023 | IRAK-1-4 Inhibitor I 0.033 | ibrutinib 0.049 | [9] 0.013 | ralimetinib -0.004 | [10] -0.054 | [11] -0.019 | [12] 0.019 | [13] -0.044 | [14] 0.009 | [15] 0.004 | [16] -0.003

STMN3 (UniProt Q9NZ72)
Sequence of UniProt Q9NZ72 (Q9NZ72 whole entry, looked up): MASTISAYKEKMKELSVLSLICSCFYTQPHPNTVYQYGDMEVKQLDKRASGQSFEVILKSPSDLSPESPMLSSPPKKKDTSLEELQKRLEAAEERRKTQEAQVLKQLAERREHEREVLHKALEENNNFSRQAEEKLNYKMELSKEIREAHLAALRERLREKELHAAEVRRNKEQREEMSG
inactive: erlotinib 0.012 | [1] 0.01 | [2] -0.003 | [3] -0.122 | [4] -0.062 | [5] -0.026 | [6] 0.043 | [7] -0.097 | [8] 0.091 | IRAK-1-4 Inhibitor I -0.006 | ibrutinib 0.006 | [9] -0.028 | ralimetinib 0.093 | [10] 0.025 | [11] -0.089 | [12] -0.003 | [13] -0.059 | [14] 0.012 | [15] -0.011 | [16] 0.009

SMC1B isoform 3 (UniProt Q8NDV3)
Sequence of UniProt Q8NDV3 (Q8NDV3 whole entry, looked up): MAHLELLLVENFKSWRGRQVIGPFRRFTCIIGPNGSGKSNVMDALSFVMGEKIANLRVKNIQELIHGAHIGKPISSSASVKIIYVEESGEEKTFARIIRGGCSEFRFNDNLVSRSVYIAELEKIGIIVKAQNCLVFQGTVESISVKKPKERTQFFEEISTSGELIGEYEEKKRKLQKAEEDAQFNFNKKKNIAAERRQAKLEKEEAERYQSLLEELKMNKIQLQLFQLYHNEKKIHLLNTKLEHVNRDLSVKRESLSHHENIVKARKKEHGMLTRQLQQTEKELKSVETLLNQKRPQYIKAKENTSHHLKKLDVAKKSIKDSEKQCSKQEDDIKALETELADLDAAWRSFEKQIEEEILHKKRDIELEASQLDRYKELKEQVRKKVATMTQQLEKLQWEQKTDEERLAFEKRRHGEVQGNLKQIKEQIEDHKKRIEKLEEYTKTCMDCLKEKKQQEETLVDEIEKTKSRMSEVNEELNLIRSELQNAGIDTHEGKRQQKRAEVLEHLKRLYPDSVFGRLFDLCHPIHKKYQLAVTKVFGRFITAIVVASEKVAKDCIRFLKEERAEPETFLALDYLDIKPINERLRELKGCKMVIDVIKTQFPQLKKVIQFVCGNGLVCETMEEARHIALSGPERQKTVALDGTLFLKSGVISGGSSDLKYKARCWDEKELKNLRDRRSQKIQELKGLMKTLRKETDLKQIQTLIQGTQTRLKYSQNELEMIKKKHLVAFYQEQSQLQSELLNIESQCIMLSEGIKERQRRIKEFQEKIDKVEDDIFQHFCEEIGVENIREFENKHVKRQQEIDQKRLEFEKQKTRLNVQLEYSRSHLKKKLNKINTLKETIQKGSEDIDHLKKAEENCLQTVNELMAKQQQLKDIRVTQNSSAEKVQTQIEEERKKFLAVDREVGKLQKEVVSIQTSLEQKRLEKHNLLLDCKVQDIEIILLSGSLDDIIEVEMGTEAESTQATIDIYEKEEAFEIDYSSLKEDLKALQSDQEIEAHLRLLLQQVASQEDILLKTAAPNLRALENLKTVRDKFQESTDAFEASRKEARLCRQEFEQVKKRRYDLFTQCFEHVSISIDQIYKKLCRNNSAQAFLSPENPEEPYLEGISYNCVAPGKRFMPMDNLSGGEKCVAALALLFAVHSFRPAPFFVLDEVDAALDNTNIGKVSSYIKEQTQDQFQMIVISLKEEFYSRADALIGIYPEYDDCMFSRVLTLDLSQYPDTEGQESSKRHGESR
inactive: erlotinib -0.002 | [2] 0.003 | [3] -0.04 | [4] -0.067 | [5] 0.02 | [6] -0.032 | [7] 0.048 | [8] 0.205 | IRAK-1-4 Inhibitor I 0.043 | ibrutinib 0.013 | [9] 0.017 | ralimetinib 0.07 | [10] -0.029 | [11] 0.001 | [12] -0.012 | [13] -0.001 | [14] 0.021 | [15] 0.026 | [16] -0.005
active: [1] 0.265

SLC30A6 isoform 2 (UniProt Q6NXT4)
Sequence of UniProt Q6NXT4 (Q6NXT4 whole entry, looked up): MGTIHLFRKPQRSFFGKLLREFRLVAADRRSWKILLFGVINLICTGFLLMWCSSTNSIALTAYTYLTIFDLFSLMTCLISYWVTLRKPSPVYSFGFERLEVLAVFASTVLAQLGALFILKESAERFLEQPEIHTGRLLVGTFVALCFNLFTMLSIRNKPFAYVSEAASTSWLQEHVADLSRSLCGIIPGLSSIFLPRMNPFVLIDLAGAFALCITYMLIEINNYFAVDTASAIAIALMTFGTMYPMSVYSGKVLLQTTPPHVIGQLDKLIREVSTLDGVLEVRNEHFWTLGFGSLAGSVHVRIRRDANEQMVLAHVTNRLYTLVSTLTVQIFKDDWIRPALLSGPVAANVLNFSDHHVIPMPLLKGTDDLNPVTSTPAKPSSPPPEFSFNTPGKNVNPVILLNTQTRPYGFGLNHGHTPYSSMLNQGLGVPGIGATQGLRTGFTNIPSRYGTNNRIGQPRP
inactive: erlotinib -0.014 | [1] 0.031 | [2] -0.012 | [3] -0.08 | [4] 0.069 | [5] 0.008 | [6] -0.212 | [7] -0.005 | [8] -0.059 | IRAK-1-4 Inhibitor I 0 | ibrutinib 0.052 | [9] -0.019 | ralimetinib -0.013 | [10] -0.016 | [11] -0.023 | [12] 0.047 | [14] -0.022 | [15] 0.053 | [16] 0.011

SNRPD3 (UniProt P62318)
Sequence of UniProt P62318 (P62318 whole entry, looked up): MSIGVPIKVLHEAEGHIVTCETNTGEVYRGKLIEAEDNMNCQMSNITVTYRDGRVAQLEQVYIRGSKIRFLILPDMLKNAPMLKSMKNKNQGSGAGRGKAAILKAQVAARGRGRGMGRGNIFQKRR
inactive: erlotinib 0.017 | [1] 0.021 | [2] 0.016 | [3] -0.057 | [4] 0.013 | [5] -0.013 | [6] 0.033 | [7] 0.019 | [8] 0.044 | IRAK-1-4 Inhibitor I 0.026 | ibrutinib -0.033 | [9] 0.035 | ralimetinib 0.067 | [10] -0.018 | [11] -0.05 | [12] 0.017 | [13] 0.019 | [14] -0.012 | [15] -0.004 | [16] -0.008

— the supplement of paper PMC10849652
